A short description of assay [1]: P-glycoprotein substrates identified in KB-8-5-11 adenocarcinoma cell line, qHTS therapeutic library screen (AID 1346987). Further: nearly all actives have a fitted effect of over 65% in size. Further: potency means the concentration at half of the fitted maximal effect. The method, boiled down:
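Steps: plate 500 KB-8-5-11 cells/well in DMEM + 10% FCS (colchicine removed); pin compounds in dose-response; incubate 72 h, 37 degree C, 5% CO2; add CellTiter-Glo, 5 min; read luminescence.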

The nature of assay [2]: NS1 protein of Zika virus - qHTS assay to identify small molecule inhibitors in human HEK 293 cells (AID 1347053). Further: series mostly up to about 46 µM; nearly all actives have a fitted effect of over 55% in size. The method, boiled down: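 HEK 293 cells pretreated with compound for 1 h, then infected with ZIKV MR766 (MOI 0.5) for 24 h at 37 C. NS1 detected by TR-FRET with two anti-NS1 antibodies; normalized to uninfected (0%) and infected (100%) wells.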
A short description of assay [3]: qHTS for Inhibitors of the Functional Ribonucleoprotein Complex (vRNP) of Lassa (LASV) Arenavirus: LASV Primary Screen - GLuc reporter signal (AID 1347082; calls by dose curve; tested in HEK293 reporter line; further: series mostly up to about 57 µM; nearly all actives have a fitted effect of over 60% in size).
Assay [4] is described as follows: qHTS for Inhibitors of the Functional Ribonucleoprotein Complex (vRNP) of Lassa (LASV) Arenavirus: Viability assay - alamar blue signal for LASV Primary Screen (AID 1347083; calls by dose curve; tested in HEK293 reporter line; further: series mostly up to about 57 µM; nearly all actives have a fitted effect of over 80% in size). On the technique in general: qHTS replaces the single test concentration by a dilution series.
Assay [5] is described as follows: qHTS for Inhibitors of the Functional Ribonucleoprotein Complex (vRNP) of Lymphocytic Choriomeningitis Arenaviruses (LCMV): Viability assay - alamar blue signal for LCMV Primary Screen (AID 1347085; calls by dose curve; tested in HEK293 reporter line; further: series mostly up to about 57 µM; nearly all actives have a fitted effect of over 80% in size).
In assay [6] the target is Nucleoprotein (Lymphocytic choriomeningitis virus (strain Armstrong)) (UniProt P09992). Description: qHTS for Inhibitors of the Functional Ribonucleoprotein Complex (vRNP) of Lymphocytic Choriomeningitis Arenaviruses (LCMV): LCMV Primary Screen - GLuc reporter signal (AID 1347086; calls by dose curve; further: series mostly up to about 57 µM; nearly all actives have a fitted effect of over 70% in size).
Assay [7] in a line: qHTS of pediatric cancer cell lines to identify multiple opportunities for drug repurposing: Primary screen for TC32 cells (AID 1347089). Further: nearly all actives have a fitted effect of over 60% in size. The method, boiled down: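 In the primary qHTS, MIPE compounds were tested at 11 concentrations (0.78 nM to 46 µM) and NPC compounds at 8 (0.59 nM to 46 µM) on TC32 cells for 48 h. CellTiter-Glo luminescence gave viability.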
Assay [8] can be described thus: qHTS of pediatric cancer cell lines to identify multiple opportunities for drug repurposing: Primary screen for SJ-GBM2 cells (AID 1347091). The method, boiled down:
(§1)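 Eight- or eleven-point concentration series, 48 h treatment at 37 degrees C in growth media; readout CellTiter-Glo luminescence. Potency and efficacy were taken from the concentration-response curves.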

Assay [9] in a line: qHTS of pediatric cancer cell lines to identify multiple opportunities for drug repurposing: Primary screen for A673 cells (AID 1347092). Further: nearly all actives have a fitted effect of over 45% in size. The method, boiled down:
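48 h compound exposure, A673, 500-1,000 cells/well, 37 degrees C/5% CO2. MIPE: 11-point, 0.78 nM-46 µM; NPC: 8-point, 0.59 nM-46 µM (final). Readout CellTiter-Glo luminescence after 15 min RT.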

Assay [10] in a line: qHTS of pediatric cancer cell lines to identify multiple opportunities for drug repurposing: Primary screen for SK-N-MC cells (AID 1347093). Further: series mostly up to about 46 µM. The method, boiled down: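 Metabolically active cells were quantified by ATP-dependent luminescence (CellTiter-Glo, 15 min at room temperature) following 48 h treatment. Cells had been plated at 500-1,000 per well and settled for 5 h beforehand.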

Assay [11] in a line: qHTS of pediatric cancer cell lines to identify multiple opportunities for drug repurposing: Primary screen for DAOY cells (AID 1347090). Further: nearly all actives have a fitted effect of over 55% in size. Further: potency means the concentration at half of the fitted maximal effect. The method, boiled down:
as §1

SMILES strings stand for the structures. Inconclusive results are not listed. The source made the active and inactive calls. Unless noted, the call rests on the fitted dose curve; in most records, active means well fitted curve in the direction sought with a large enough effect; inconclusive means small, poorly fitted or top-dose-only effect, or another doubt; inactive means no such curve, though single readings can be large; an effect the other way counts as inactive or inconclusive.

Chain of Nucleoprotein (Lymphocytic choriomeningitis virus (strain Armstrong)) (P09992 whole entry, looked up): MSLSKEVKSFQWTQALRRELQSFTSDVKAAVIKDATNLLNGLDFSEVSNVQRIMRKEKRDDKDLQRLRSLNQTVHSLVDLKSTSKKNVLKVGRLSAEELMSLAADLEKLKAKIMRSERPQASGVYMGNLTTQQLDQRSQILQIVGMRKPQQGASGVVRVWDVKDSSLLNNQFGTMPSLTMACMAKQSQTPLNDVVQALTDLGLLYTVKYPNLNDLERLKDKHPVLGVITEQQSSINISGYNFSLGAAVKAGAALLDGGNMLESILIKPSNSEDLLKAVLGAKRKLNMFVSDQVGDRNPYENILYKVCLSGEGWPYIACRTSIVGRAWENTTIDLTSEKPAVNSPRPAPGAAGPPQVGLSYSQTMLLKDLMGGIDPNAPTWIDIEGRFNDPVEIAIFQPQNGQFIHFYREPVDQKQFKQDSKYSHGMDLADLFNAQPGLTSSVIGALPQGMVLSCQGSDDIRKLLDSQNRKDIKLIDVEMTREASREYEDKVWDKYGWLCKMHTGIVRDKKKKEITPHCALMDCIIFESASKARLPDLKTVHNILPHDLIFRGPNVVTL

As for `Nc1nc(N)nc(NC2CC2)n1`, the Potency result in [1], in [3], in assay [4], in assay [5], in [6] and in assay [7] was “inactive” throughout. The Potency entry in [8], in assay [9] and in assay [10] was “inactive” each time. The result in assay [2] was inactive.
Turning to `O=C(O)/C=C\C(=O)O`, the Potency entry in [1], in assay [3], in assay [4], in assay [5] and in assay [6] was “inactive” throughout.
As to `COc1ccc2c3c1O[C@H]1[C@H](O)CC[C@H]4[C@@H](C2)N(C)CC[C@@]341`, the Potency entry in [1], in assay [3], in assay [4], in [5], in [6] and in assay [7] was “inactive” each time. Further, the Potency entry in [8] and in [9] was “inactive” in each case. For the same compound, in [2], the outcome was inactive.
On to `NC(=O)CS(=O)C(c1ccccc1)c1ccccc1` (configuration not stated), for which the Potency result in [1], in assay [3], in [4], in assay [5], in assay [6] and in assay [7] was “inactive” in each case. For the same compound, the Potency result in [11], in [8], in assay [9] and in assay [10] was “inactive” in each case. Moreover, the compound was classed as inactive in assay [2].
On to `COc1cc(CC(C)N)cc(OC)c1OC` (configuration not stated), for which the Potency entry in assay [1], in assay [3], in [4], in assay [5], in [6] and in assay [7] was “inactive” throughout. Besides, the Potency entry in [11], in assay [8], in assay [9] and in assay [10] was “inactive” each time. The call in assay [2] was inactive.
For the compound `CC(C)(C)NCC(O)c1cc(Cl)c(N)c(C(F)(F)F)c1` (configuration not stated), the Potency result in assay [1], in [3], in [4], in assay [5], in [6] and in [7] was “inactive” in each case. Moreover, the Potency result in assay [11], in assay [8] and in assay [9] was “inactive” each time.
As for `O=[N+]([O-])O[C@H]1CO[C@H]2[C@@H]1OC[C@H]2O[N+](=O)[O-]`, the Potency entry in assay [1], in assay [3], in assay [4], in assay [5], in assay [6] and in [7] was “inactive” each time. Moreover, the Potency result in assay [8], in assay [9] and in assay [10] was “inactive” throughout. In addition, in [2], the compound was classed as inactive.
With `CCC1(CC)C(=O)C=CNC1=O`, the Potency entry in assay [1], in assay [3], in [4], in assay [5], in assay [6] and in assay [7] was “inactive” throughout. Moreover, the Potency result in [11], in assay [8] and in assay [9] was “inactive” throughout. Besides, the compound was classed as inactive in assay [2].
In the case of `CCN[C@@H](C)Cc1ccccc1`, the Potency entry in [1], in assay [3], in [4], in assay [5], in [6] and in assay [7] was “inactive” each time. For the same compound, the Potency result in [8], in assay [9] and in assay [10] was “inactive” in each case. Moreover, in assay [2], the compound was classed as inactive.
In the case of `Nc1ccccc1C(=O)O`, the Potency result in [1], in [3], in assay [4], in [5], in [6] and in assay [7] was “inactive” each time. Further, the Potency entry in assay [11], in [8], in assay [9] and in [10] was “inactive” each time. For the same compound, in assay [2], the compound was called inactive.
`CCCCCCC(=O)CCCCCC/C=C/C[C@@H](O)[C@H](O)[C@@](N)(CO)C(=O)O`: the Potency entry in [1], in [3], in [4], in assay [5], in assay [6] and in assay [7] was “inactive” throughout. The Potency result in assay [11], in assay [8], in assay [9] and in [10] was “inactive” in each case. The compound was called inactive in [2].
Take `NC(=O)c1cc([N+](=O)[O-])cc([N+](=O)[O-])c1`: the Potency result in [1], in assay [3], in [4], in assay [5], in [6] and in assay [7] was “inactive” in each case. Besides, the Potency result in assay [11], in assay [8], in [9] and in assay [10] was “inactive” throughout. Moreover, the compound was classed as inactive in assay [2].
On to `CC1(C)C(C=C(Cl)Cl)C1C(=O)OC(C#N)c1cccc(Oc2ccccc2)c1` (configuration not stated), for which the Potency result in assay [1], in [3], in assay [4], in assay [5], in assay [6] and in [7] was “inactive” each time. The Potency result in assay [11], in assay [8], in assay [9] and in [10] was “inactive” in each case. Moreover, the outcome in assay [2] was inactive.
For `CC(C)NC(C)C`, the Potency entry in [1], in assay [3], in [4], in [5], in assay [6] and in assay [7] was “inactive” throughout. For the same compound, the Potency result in assay [11], in [8], in assay [9] and in assay [10] was “inactive” each time. Also, in [2], the outcome was inactive.
Consider `COc1cccc(C(=O)CCN[C@@H](C)[C@H](O)c2ccccc2)c1`, for which the Potency entry in [1], in assay [3], in [4], in assay [5], in assay [6] and in assay [7] was “inactive” in each case. In addition, the Potency result in assay [8] is “inactive”. For the same compound, the Potency in assay [11] is 26.6 µM (active).
For `CN1C(=O)COc2c(C(=O)NC3CN4CCC3CC4)cc(Cl)cc21` (configuration not stated), the Potency result in [1], in [3], in assay [4], in [5], in assay [6] and in [7] was “inactive” in each case. In addition, the Potency result in assay [8] and in assay [9] was “inactive” throughout. Besides, the compound was classed as inactive in assay [2].
Turning to `COc1c2c(cc3c1OCO3)CCN(C)C2`, the Potency entry in assay [1], in assay [3], in assay [4], in assay [5], in [6] and in assay [7] was “inactive” throughout. Besides, the Potency result in assay [11], in assay [8], in assay [9] and in assay [10] was “inactive” in each case. In addition, the call in assay [2] was inactive.
For `CC(=O)NC1CCSC1=O` (configuration not stated), the Potency entry in assay [1], in [3], in [4], in assay [5], in assay [6] and in assay [7] was “inactive” in each case. The Potency entry in [11], in assay [8], in assay [9] and in assay [10] was “inactive” in each case. In addition, the compound was called inactive in assay [2].
For `CCCCCCCCCC(=O)O[C@H]1CC[C@H]2[C@@H]3CCC4=CC(=O)CC[C@@H]4[C@H]3CC[C@]12C`, the Potency in assay [1] was 6.51 µM (active). The call in assay [2] was inactive. Besides, the Potency entry in assay [3], in assay [4], in assay [5], in [6], in assay [11] and in assay [8] was “inactive” each time. Also, the Potency entry in assay [9] is “inactive”.
Consider `[N-]=[N+]=CC(=O)OC[C@H](N)C(=O)O`, for which the Potency result in [1], in assay [3], in [4], in assay [5], in assay [6] and in [7] was “inactive” throughout. The Potency entry in [8], in assay [9] and in [10] was “inactive” throughout. For the same compound, the call in assay [2] was inactive.
For `Nc1ccc([As](=O)(O)O)cc1`, the Potency entry in assay [1], in assay [3], in assay [4], in assay [5], in [6] and in assay [7] was “inactive” each time. Further, the Potency result in assay [11], in assay [8] and in [9] was “inactive” in each case. In [2], the call was inactive.
As for `O=C1CN=C(c2ccccc2)c2cc([N+](=O)[O-])ccc2N1`, the Potency entry in [1], in [3], in assay [4], in assay [5], in assay [6] and in assay [7] was “inactive” each time. Moreover, the Potency result in assay [11], in assay [8] and in assay [9] was “inactive” throughout.

The record behind these values is PubChem BioAssay (NCATS).
